According to PubChem BioAssay:
Inconclusive results are not listed. The source made the active and inactive calls.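 The calls were made as follows, unless noted: active = normalized viability below 100% at a tested concentration; inactive = the rest.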

Columns and labels:
[1] = growth inhibition of DIPG glioma cells, dose response, cell-based, SU-DIPG-XVII, MIPE5.0, CellTiter-Glo, qHTS (AID 1347060; cut-off not given, nearly all actives have AC50 up to about 26 µM;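 as to AC50: cells exposed to compound for 48 hours before viability readout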); settings: SU-DIPG-XVII viability, CellTiter-Glo ATP luminescence
[2] = growth inhibition of DIPG glioma cells, dose response, cell-based, SU-DIPG-XIII, MIPE4.0, CellTiter-Glo, qHTS (AID 1347061; cut-off not given, nearly all actives have AC50 up to about 37 µM;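 also: cells exposed to compound for 48 hours before readout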); settings: SU-DIPG-XIII viability, CellTiter-Glo ATP luminescence
[3] = growth inhibition of DIPG glioma cells, dose response, cell-based, JHH-DIPG-1, MIPE4.0, CellTiter-Glo, qHTS (AID 1347062; cut-off not given, nearly all actives have AC50 up to about 27 µM;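 as to AC50: cells exposed to compound for two days before readout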); settings: JHH-DIPG-1 viability, CellTiter-Glo ATP luminescence
[4] = growth inhibition of DIPG glioma cells, dose response, cell-based, SU-DIPG-IV, MIPE4.0, CellTiter-Glo, qHTS (AID 1347063; cut-off not given, nearly all actives have AC50 up to about 30 µM;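 also: compound exposure lasted 48 hours before the viability readout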); settings: SU-DIPG-IV viability, CellTiter-Glo ATP luminescence
[5] = growth inhibition of DIPG glioma cells, dose response, cell-based, SU-DIPG-XIII, MIPE5.0, CellTiter-Glo, qHTS (AID 1347064; cut-off not given, nearly all actives have AC50 up to about 23 µM;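 as to AC50: cells exposed to compound for 48 hours before the viability read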); settings: SU-DIPG-XIII viability, CellTiter-Glo ATP luminescence
[6] = viability loss in pontine glioma line – cell-based, SU-DIPG-XXV, MIPE5.0, CellTiter-Glo, qHTS, dose response (AID 1347065; cut-off not given, nearly all actives have AC50 up to about 26 µM;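 also: cells exposed to compound for 48 hours before ATP readout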); settings: CellTiter-Glo ATP luminescence
[7] = SU-DIPG-VI glioma cell viability, MIPE4.0 library, CellTiter-Glo luminescence, qHTS (AID 1347066; cut-off not given, nearly all actives have AC50 up to about 30 µM;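 also: cells exposed to compound for 48 hours before readout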); settings: CellTiter-Glo ATP luminescence
[8] = JHH-DIPG-1 glioma cell viability, MIPE5.0 library, CellTiter-Glo luminescence, qHTS (AID 1347067; cut-off not given, nearly all actives have AC50 up to about 26 µM;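 also: cells exposed to compound for 48 hours before readout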); settings: JHH-DIPG-1 glioma viability, CellTiter-Glo ATP luminescence
[9] = SU-DIPG-XXV glioma cell viability, MIPE5.0 library, qHTS (AID 1347068; cut-off not given, nearly all actives have IC50 up to about 30 µM;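 as to IC50: cells exposed to compound for 48 hours before viability readout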)
[10] = ovarian cancer cell viability with rucaparib, profiling panel, oncology-focused library, rucaparib conditional (AID 1508598); settings: patient-derived ovarian cancer cells, CellTiter-Glo viability, 144 h, stronger effect = lower value
[11] = sensitizers of A549 cells to miR-34 induction, primary screen, imaging, A549 dox-inducible miR-34, nuclei and caspase counts (AID 1347080;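 active = compounds whose cell count with miR-34 switched on is under 0.7 times the count with it off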); settings: A549 miR-34 inducible, Hoechst nuclei count, 48 h
[12] = survival rescue of mitochondrial mutant cells in low glucose, primary screen, MELAS cybrids, Rieske KO mouse fibroblasts, CellTiter-Glo (AID 1508586;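 active = mean z-score across replicates of 1.96 or higher in either the MELAS or the Rieske mutant cell line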;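 also: z relative to plate mean and SD of compound and empty wells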)
[13] = modifiers of HSF1 nuclear foci, imaging, Selleck Cancer Library (AID 1347162; in the data active = plate-normalised HSF1 focus index below about 0.46); settings: human cells, at 10 µM; SSMD: measured here: HSF1 foci SSMD mean; cell count: measured here: cell number; plate-normalised HSF1 focus index: stronger effect = lower value
[14] = at 0.000305 µM, OCI-C5x cells, with rucaparib 10 µM, 100% = cells with rucaparib alone
[15] = at 0.000305 µM, OCI-C5x cells, without rucaparib
[16] = at 0.000305 µM, OCI-P5x cells, with rucaparib 20 µM, 100% = cells with rucaparib alone
[17] = at 0.000305 µM, OCI-P5x cells, without rucaparib
[18] = at 0.00122 µM, OCI-C5x cells, with rucaparib 10 µM, 100% = cells with rucaparib alone
[19] = at 0.00122 µM, OCI-C5x cells, without rucaparib
[20] = at 0.00122 µM, OCI-P5x cells, with rucaparib 20 µM, 100% = cells with rucaparib alone
[21] = at 0.00122 µM, OCI-P5x cells, without rucaparib
[22] = at 0.00488 µM, OCI-C5x cells, with rucaparib 10 µM, 100% = cells with rucaparib alone
[23] = at 0.00488 µM, OCI-C5x cells, without rucaparib
[24] = at 0.00488 µM, OCI-P5x cells, with rucaparib 20 µM, 100% = cells with rucaparib alone
[25] = at 0.00488 µM, OCI-P5x cells, without rucaparib
[26] = at 0.0195 µM, OCI-C5x cells, with rucaparib 10 µM, 100% = cells with rucaparib alone
[27] = at 0.0195 µM, OCI-C5x cells, without rucaparib
[28] = at 0.0195 µM, OCI-P5x cells, with rucaparib 20 µM, 100% = cells with rucaparib alone
[29] = at 0.0195 µM, OCI-P5x cells, without rucaparib
[30] = at 0.0781 µM, OCI-C5x cells, with rucaparib 10 µM, 100% = cells with rucaparib alone
[31] = at 0.0781 µM, OCI-C5x cells, without rucaparib
[32] = at 0.0781 µM, OCI-P5x cells, with rucaparib 20 µM, 100% = cells with rucaparib alone
[33] = at 0.0781 µM, OCI-P5x cells, without rucaparib
[34] = at 0.313 µM, OCI-C5x cells, with rucaparib 10 µM, 100% = cells with rucaparib alone
[35] = at 0.313 µM, OCI-C5x cells, without rucaparib
[36] = at 0.313 µM, OCI-P5x cells, with rucaparib 20 µM, 100% = cells with rucaparib alone
[37] = at 0.313 µM, OCI-P5x cells, without rucaparib
[38] = at 1.25 µM, OCI-C5x cells, with rucaparib 10 µM, 100% = cells with rucaparib alone
[39] = at 1.25 µM, OCI-C5x cells, without rucaparib
[40] = at 1.25 µM, OCI-P5x cells, with rucaparib 20 µM, 100% = cells with rucaparib alone
[41] = at 1.25 µM, OCI-P5x cells, without rucaparib
[42] = at 5 µM, OCI-C5x cells, with rucaparib 10 µM, 100% = cells with rucaparib alone
[43] = at 5 µM, OCI-C5x cells, without rucaparib
[44] = at 5 µM, OCI-P5x cells, with rucaparib 20 µM, 100% = cells with rucaparib alone
[45] = at 5 µM, OCI-P5x cells, without rucaparib
[46] = stronger effect = lower value, cell number ratio, induced over uninduced
[47] = measured here: relative caspase fold change +Dox/-Dox
[48] = measured here: total cells with miR-34 induction, stronger effect = lower value
[49] = measured here: total cells without miR-34 induction
[50] = MELAS cybrid survival, CellTiter-Glo 48 h, stronger effect = higher value
[51] = Rieske KO mouse fibroblast survival, CellTiter-Glo 72 h

Cc1cc(N2CCOCC2)cc2[nH]c(-c3c(NC[C@@H](O)c4cccc(Cl)c4)cc[nH]c3=O)nc12
inactive: outcome [9] | viability [10, 14] 117% | viability [10, 15] 119% | viability [10, 16] 135% | viability [10, 18] 126% | viability [10, 19] 114% | viability [10, 20] 133% | viability [10, 22] 123% | viability [10, 23] 109% | viability [10, 24] 130% | viability [10, 26] 119% | viability [10, 27] 118% | viability [10, 28] 133% | viability [10, 30] 126% | viability [10, 31] 123% | viability [10, 32] 118% | viability [10, 34] 123% | viability [10, 35] 123% | viability [10, 38] 133% | viability [10, 39] 126%
active: AC50 [1] 0.742 µM | AC50 [2] 1.48 µM | AC50 [3] 13.2 µM | AC50 [4] 7.43 µM | AC50 [5] 0.209 µM | AC50 [6] 0.263 µM | AC50 [7] 0.0526 µM | AC50 [8] 3.72 µM | viability [10, 17] 99.5% | viability [10, 21] 97.6% | viability [10, 25] 98.9% | viability [10, 29] 96.1% | viability [10, 33] 83.6% | viability [10, 36] 79.9% | viability [10, 37] 66.6% | viability [10, 40] 41.4% | viability [10, 41] 53.5% | viability [10, 42] 37.3% | viability [10, 43] 80.4% | viability [10, 44] 0.53% | viability [10, 45] 12.5%

Cc1cc(Nc2cc(N3CCN(C)CC3)nc(/C=C/c3ccccc3)n2)n[nH]1
inactive: viability [10, 14] 120% | viability [10, 15] 103% | viability [10, 16] 101% | viability [10, 18] 106% | viability [10, 19] 107% | viability [10, 20] 110% | viability [10, 21] 108% | viability [10, 22] 113% | viability [10, 23] 104% | viability [10, 24] 118% | viability [10, 25] 114% | viability [10, 26] 115% | viability [10, 27] 116% | viability [10, 28] 109% | viability [10, 29] 107% | viability [10, 30] 110% | viability [10, 32] 103% | viability [10, 33] 107% | viability [10, 34] 110% | viability [10, 35] 112%
active: AC50 [1] 1.05 µM | AC50 [2] 12.1 µM | AC50 [3] 27 µM | AC50 [4] 13.6 µM | AC50 [5] 2.09 µM | AC50 [6] 1.05 µM | AC50 [7] 13.6 µM | AC50 [8] 4.68 µM | IC50 [9] 2.63 µM | viability [10, 17] 97.8% | viability [10, 31] 95.9% | viability [10, 36] 87.9% | viability [10, 37] 93.6% | viability [10, 38] 90.9% | viability [10, 39] 93.3% | viability [10, 40] 74% | viability [10, 41] 56.9% | viability [10, 42] 95.4% | viability [10, 43] 54.2% | viability [10, 44] 3.53% | viability [10, 45] 6.43%

CCN(CC)Cc1ccc2cc(COC(=O)Nc3ccc(C(=O)NO)cc3)ccc2c1
inactive: fold change [11, 46] 1.01 | z-score [12, 50] 1.32
1250: cell count [11, 49]
-3.38: z-score [12, 51]
0.529: fold change [11, 47]
1260: cell count [11, 48]
active: AC50 [1] 5.25 µM | AC50 [2] 11.8 µM | AC50 [3] 2.64 µM | AC50 [4] 5.26 µM | AC50 [5] 2.63 µM | AC50 [6] 1.66 µM | AC50 [7] 1.66 µM | AC50 [8] 1.48 µM | IC50 [9] 18.6 µM

CC(C)c1ccc(Cn2ccc3c4c(N)nc(NC5CC5)nc4ccc32)cc1
-7.04: SSMD [13]
inactive: plate-normalised HSF1 focus index [13] 0.581
active: AC50 [1] 2.63 µM | AC50 [2] 20.9 µM | AC50 [3] 4.69 µM | AC50 [4] 4.18 µM | AC50 [5] 6.61 µM | AC50 [6] 2.63 µM | AC50 [7] 18.7 µM | AC50 [8] 5.25 µM | IC50 [9] 3.72 µM
3190: cell count [13]

O=C(NC1CCOCC1)c1ccc(-c2cc(-c3cn[nH]c3-c3ccccn3)ccn2)cc1
inactive: outcome [1] | outcome [2] | outcome [3] | outcome [4] | outcome [5] | outcome [6] | outcome [7] | outcome [8] | outcome [9] | fold change [11, 46] 0.83 | z-score [12, 50] -0.384
0.736: fold change [11, 47]
0.682: z-score [12, 51]
10600: cell count [11, 49]
8800: cell count [11, 48]
